Rows were chosen to be rich in hits. Some 6.1% of all compounds tested hit in one or more screens of this group.
D1 PAM = potentiators of human D1 dopamine receptor; P21728; HEK293 TREx D1 cells, calcium flux, dopamine EC20 potentiation; potentiation, % at 10 µM; 360,000 compounds, 0.036% hits; AID 504651; in the data active = potentiation above about 30%; note: 0% is about no effect
Target sequence (P21728 whole entry, looked up): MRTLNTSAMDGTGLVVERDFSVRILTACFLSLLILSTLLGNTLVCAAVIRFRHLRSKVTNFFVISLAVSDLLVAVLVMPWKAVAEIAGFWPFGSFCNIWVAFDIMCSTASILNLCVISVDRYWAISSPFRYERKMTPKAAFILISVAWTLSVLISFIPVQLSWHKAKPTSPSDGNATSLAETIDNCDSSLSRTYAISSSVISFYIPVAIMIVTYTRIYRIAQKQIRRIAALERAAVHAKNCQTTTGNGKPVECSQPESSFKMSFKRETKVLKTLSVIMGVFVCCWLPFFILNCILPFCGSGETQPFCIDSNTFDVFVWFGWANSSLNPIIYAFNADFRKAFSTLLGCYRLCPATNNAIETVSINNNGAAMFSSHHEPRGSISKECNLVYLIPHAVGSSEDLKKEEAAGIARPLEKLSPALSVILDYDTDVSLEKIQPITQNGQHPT
D3 ag = agonists of human D3 dopamine receptor; AID 652048; max activation, %; D3R DiscoveRx beta-arrestin cells, luminescence, 90 min; 410,000 compounds, 0.58% hits; in the data active = max activation above about 30%; note: 0% is about no effect
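Agonist mode: compounds and dopamine controls were applied to plated cells for 90 min at 37 degrees C after an overnight attachment at 1500 cells/well. Luminescent read-out followed 30 - 60 minutes at room temperature with DiscoveRx detection reagent.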
D1 agonist = human D1 receptor agonism | HEK293 T-REx D1 cells, calcium flux, agonist mode | activation, % at 2 µM | 360,000 compounds, 1% hits; in the data active = activation above about 30%; note: 0% is about no effect
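Inducible HEK293 T-REx D1 cells, force-coupled to calcium signalling, were plated at 4000 cells/well with tetracycline and held overnight at 30 C. After no-wash calcium dye loading, compound-evoked calcium rise over 180 s flagged agonists.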
DRD3 antagonist = D3 dopamine receptor (human) antagonism; max response, negative = inhibition, %; D3R cells, DiscoveRx beta-arrestin luminescence, antagonist mode; active compounds read low; P35462; 360,000 compounds, 2.5% hits; AID 652054; in the data active = max response below about -50%; note: % is set by controls: 0 for no effect and ±100 for the full control effect
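Cells plated overnight at 1500 cells/well, then exposed to library compounds with dopamine controls for 90 minutes at 37 degrees C. DiscoveRx reagent added for 30–60 minutes at room temperature; luminescence read, quantitative HTS format.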
D1 antag = blocks dopamine activation of the human D1 receptor; HEK293 TREx D1 cells, calcium flux, dopamine EC80; active compounds read low; activity change, negative = inhibition, % at 10 µM; 360,000 compounds, 3.2% hits; in the data active = activity change below about -30%; note: % is set by controls: 0 for no effect and ±100 for the full control effect
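Cells carrying a force-coupled, tetracycline-inducible human D1 receptor report calcium flux. Each well gets a 10 s baseline, compound with 180 s monitoring, then an EC80 dopamine stimulus with a second 180 s kinetic read.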
* hit, by the source's call; ! = a repeat was not active.

Screening COc1ccccc1Oc1nc2c(C)cccn2c(=O)c1/C=C(\C#N)c1nc2ccccc2[nH]1 returned D1 PAM -2, D3 ag 9, D1 agonist -1 and D1 antag -24.
For C=CCN1CCN(C(=O)c2cc3c(s2)CCC(CC)C3)CC1 (stereo unspecified) the results were D1 PAM -1, D3 ag -32, D1 agonist 2, DRD3 antagonist -91* and D1 antag -8.
`Cc1cccc(C(=O)NC(=S)Nc2ccc(Cc3ccncc3)cc2)c1` gave D1 PAM 1, D3 ag 2, D1 agonist 9, DRD3 antagonist -78* and D1 antag 6.
NC(=O)[C@@H]1CSSCCC(=O)N[C@@H](CCCCN=C(N)N)C(=O)NCC(=O)N[C@@H](CC(=O)O)C(=O)N[C@@H](Cc2c[nH]c3ccccc23)C(=O)N2CCC[C@H]2C(=O)N1 was read as D3 ag 1.
CC(=O)Nc1ccc(S(=O)(=O)N(C)Cc2ccccc2)cc1 was read as D1 PAM -13, D3 ag 1, D1 agonist 10, DRD3 antagonist 6 and D1 antag 3.
O=C(c1ccc([N+](=O)[O-])cc1)N1CCc2ccccc2C1 was read as D1 PAM -6, D3 ag 8, D1 agonist 1, DRD3 antagonist 4 and D1 antag -7.
Screening Cc1cccc(NC(=O)Cn2c(=O)n(CCCCCC(=O)NCc3ccc4c(c3)OCO4)c(=O)c3sccc32)c1 returned D1 PAM 3, D3 ag -4, D1 agonist 23 and D1 antag 0.
COc1ccccc1N(C)S(=O)(=O)c1ccc(C(=O)Nc2ccc3nc(C)sc3c2)cc1 was read as D1 PAM -1, D3 ag 7, D1 agonist 9, DRD3 antagonist 48 and D1 antag -44*.
Screening S=C(NCc1cccnc1)Nc1ccc(Cl)c(Cl)c1 returned D1 PAM -4, D3 ag -7, D1 agonist 28, DRD3 antagonist -22 and D1 antag -46*.
For Cc1ccccc1-c1nc(CN2CCC(C(=O)NCc3cccnc3)CC2)c(C)o1 the results were D1 PAM -4, D3 ag -21, D1 agonist -4, DRD3 antagonist -12 and D1 antag -4.
`Cc1ccc(S(=O)(=O)CS(=O)(=O)c2ccc(C)cc2)cc1` gave D3 ag -8 and DRD3 antagonist 3.
Screening Cc1cc(C)n(CCCNC(=O)c2ccco2)n1 returned D1 PAM -6, D3 ag -8, D1 agonist 1, DRD3 antagonist 7 and D1 antag -31*.
Screening O=C(NCc1ccccc1CN1CCCC1)c1ccc(Cl)c(S(=O)(=O)N2CCCC2)c1 returned D1 PAM -8, D3 ag -31, D1 agonist 12, DRD3 antagonist -50* and D1 antag -51*.
Screening COc1cccc(CNC(=O)c2ccc(NC(=O)N3CCCCc4ccccc43)cc2)c1OC returned D1 PAM -8, D3 ag 6, D1 agonist 4 and D1 antag -59*.
For O=C(Nc1ccc(S(=O)(=O)NCc2ccco2)cc1)c1ccc(F)cc1 the results were D1 PAM -8, D3 ag 8, D1 agonist 3, DRD3 antagonist -1 and D1 antag -35*.
`CC(C)C[C@H]1CN=C(Nc2ccccc2)N1CC1CCCC1` gave D1 PAM 0, D3 ag 5, D1 agonist 4, DRD3 antagonist 26 and D1 antag 0.
O=C(CCc1ccc(S(=O)(=O)N2CCOCC2)cc1)OCc1nc2ccccc2s1 was read as D1 PAM 2, D3 ag 1, D1 agonist 33*, DRD3 antagonist 5 and D1 antag -9.
`CCCCCCCCNCCS(=O)(=O)NCc1ccccc1` gave D3 ag -41 and DRD3 antagonist -81*.
`CC1Oc2ccccc2C=C1/C=N/NC(=O)c1ccccc1O` (stereo unspecified) gave D1 PAM -1, D3 ag 13, D1 agonist 17, DRD3 antagonist 2 and D1 antag -40*.
`Cc1nc(-c2ccc(F)cc2)sc1CCNC(=O)c1cccs1` gave D1 PAM -3, D3 ag -11, D1 agonist 10 and D1 antag -64*.
Screening COc1ccc(C)cc1NC(=O)C1CCN(S(=O)(=O)Cc2ccccc2)CC1 returned D1 PAM 3, D3 ag 2, D1 agonist 0 and D1 antag -47*.
`CC(C)c1ccc(NC(=O)Nc2nc(C(N)C(C)C)cs2)cc1` (stereo unspecified) gave D3 ag 43* and DRD3 antagonist -54*.
`CCN1C(=NCc2cc(OC)c(OC)c(OC)c2)N[C@@H](c2cccc(F)c2)C(C(=O)OC)=C1C` gave D1 PAM -1, D1 agonist 2 and D1 antag -2.
`COc1ccc(NC(=O)C2=CC(c3ccc(C)cc3)=NS(=O)(=O)N2C)cc1OC` gave D1 PAM -2, D3 ag -2, D1 agonist 1, DRD3 antagonist -7 and D1 antag -10.
CCOc1ccc(-n2ccnc2SCC(=O)Nc2nc3ccc(C)cc3s2)cc1 was read as D1 PAM -1, D3 ag 2, D1 agonist 0 and D1 antag 17.
For CC1Cc2ccccc2N1C(=O)CSc1nnc2c(n1)[nH]c1ccc(F)cc12 (stereo unspecified) the results were D1 PAM -5, D3 ag -3, D1 agonist 0, DRD3 antagonist -68* and D1 antag 1.
`CC(=O)c1ccc(C(=O)Nc2sc3c(c2C(N)=O)CCN(Cc2ccccc2)C3)cc1` gave D1 PAM -8, D1 agonist 63* and D1 antag -8.
For COc1ccc(OC)c(CCNC(=O)CN2C(=O)COc3ccc(S(=O)(=O)N4CCOCC4)cc32)c1 the results were D1 PAM 5, D3 ag -10, D1 agonist 2, DRD3 antagonist -17 and D1 antag 9.
`COc1ccc(CCC(=O)NCc2nc3cccnc3n2Cc2cccc(OC)c2)cc1` gave D1 PAM -2, D3 ag -6, D1 agonist 0 and D1 antag 11.
CC1=C(C(=O)Nc2ccccc2)C(c2ccc(C(=O)O)cc2)n2nc(SCC(=O)c3ccc(C)cc3)nc2N1 (stereo unspecified) was read as D1 PAM -3, D3 ag -6, D1 agonist 2 and D1 antag 4.
`CN(C)CCNc1ccc(Cl)cc1[N+](=O)[O-]` gave D1 PAM 2, D3 ag 1, D1 agonist 6, DRD3 antagonist 1 and D1 antag -15.

Screening results as filed in PubChem BioAssay.
